According to PMC4242493, “Sequence specificity incompletely defines the genome-wide occupancy of Myc”:
The full ranking holds about 33,000 sequences; the median of “normalized occupancy” is about 0.075, and the highest 2% start at about 0.095. The sample as a whole holds a higher share of the highest values than the screen did.

What follows are sequences tested against MaxL homodimer (Homo sapiens, UniProt P61244 1-160) (assay: universal protein-binding microarray (PBM); PBS-based mixture, 10 nM His-tagged protein dimer, 2% milk, 200 ng/uL BSA, 50 ng/uL salmon testes DNA, 0.02% TX-100; detection with Alexa 488 anti-His antibody;; high values mean tight binding). Details: protein: recombinant; tags: C-terminal His-tag (pET21a); chain copies: 2; dsDNA, one strand shown.
Outline: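 His-tagged protein dimer at 10 nM was incubated on Agilent 4 x 44 K arrays with the 'all 10-mer' universal design. Bound protein was tagged with 10 ng/μL fluorophore-conjugated anti-His antibody, and arrays were scanned on a GenePix 4400A. Binding occupancy for each 8-mer is its fluorescence intensity normalised to the highest-ranked 8-mer's intensity.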

Chain of MaxL homodimer (P61244 whole entry): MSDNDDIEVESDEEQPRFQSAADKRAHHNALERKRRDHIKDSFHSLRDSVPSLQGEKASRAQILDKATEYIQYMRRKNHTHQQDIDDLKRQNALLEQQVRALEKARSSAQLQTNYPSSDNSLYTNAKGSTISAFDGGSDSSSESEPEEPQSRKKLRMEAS

| Sequence | binding signal [normalized occupancy] |
| --- | --- |
| ACTTTAGG | 0.073 |
| CTCAATCA | 0.0801 |
| CCACGAAG | 0.0767 |
| AACGAGGG | 0.0775 |
| CGTGTGAC | 0.0871 |
| AACGTGCA | 0.109 |
| ATGATGCG | 0.0869 |
| CACATGTC | 0.159 |
| AGGCATGC | 0.1 |
| AATGCACT | 0.0779 |
| CCGCGCGC | 0.0828 |
| ATCCACGG | 0.0796 |
| GATCACGC | 0.0977 |
| CTATGGGA | 0.0764 |
| AGCCATGC | 0.0996 |
| CCACATTC | 0.0852 |
| TGAGATAA | 0.0797 |
| CACGCGGA | 0.15 |
| ATACCACG | 0.0991 |
| ACACGAGG | 0.144 |
| GACGCGAC | 0.0735 |
| AACATCAC | 0.0837 |

| Sequence | binding signal [normalized occupancy] |
| --- | --- |
| CGCATGGA | 0.106 |
| ATCTCGTG | 0.0991 |
| CACGCTCG | 0.0939 |
| CATCGTGG | 0.0917 |
| AGTGCTGC | 0.072 |
| AAATGTGT | 0.0811 |
| AGCGTCGC | 0.0721 |
| GCAACAGA | 0.0747 |
| CTGACTAA | 0.0729 |
| CCATGCCA | 0.0875 |
| CAGCAATG | 0.082 |
| CGTCACTC | 0.074 |
| CTTATAGA | 0.0769 |
| AGAGCGAG | 0.0719 |
| GAGCGTGC | 0.0887 |
| ACGGATGC | 0.0722 |
| CACGAGCC | 0.0812 |
| CATTTGAG | 0.0913 |
| ACACGTCC | 0.08 |
| ATAACGTA | 0.0784 |
| GAAATTTA | 0.0725 |
| AGACTTGG | 0.0722 |

| Sequence | binding signal [normalized occupancy] |
| --- | --- |
| ATCATGAT | 0.0928 |
| ACTCGACT | 0.0722 |
| CCCCCCCA | 0.0901 |
| AGATACAC | 0.0831 |
| GCACATGA | 0.12 |
| ACATCAGT | 0.0736 |
| CGTTATGA | 0.0829 |
| ACTGCATG | 0.0859 |
| CAGATGGG | 0.0837 |
| AGGTGGAG | 0.0827 |
| CCGTGCAC | 0.0816 |
| CCAAACGC | 0.073 |
| GACATGTA | 0.0884 |
| TACGTGCA | 0.0875 |
| TACTACGA | 0.0764 |
| TCACGCCA | 0.0851 |
| ACGTTCGA | 0.0752 |
| GGCCACTA | 0.0777 |
| AACCATGC | 0.106 |
| CCCTGCGG | 0.0745 |
| ATAACACG | 0.0958 |
| AAGCGTGC | 0.104 |

| Sequence | binding signal [normalized occupancy] |
| --- | --- |
| AGTTTACA | 0.0773 |
| CCTGTGAG | 0.0762 |
| ACCCACCA | 0.088 |
| ACGATCAA | 0.0748 |
| CCGTGGTA | 0.0806 |
| ATATATGG | 0.0895 |
| ACGTGTCA | 0.0923 |
| AAGTGGAT | 0.0727 |
| AGGGGTGA | 0.082 |
| AGGTCTCA | 0.074 |
| GTGTGTGA | 0.0839 |
| AGATGGAA | 0.0827 |
| AATGCGGG | 0.0799 |
| TTCAAGAA | 0.0738 |
| CGTGCGCC | 0.0922 |
| TATGCACA | 0.0883 |
| CGCGTGTA | 0.123 |
| GCCATGGC | 0.0823 |
| ACGTGGAC | 0.106 |
| GATGTTGC | 0.0781 |
